Source: PubChem BioAssay (National Center for Advancing Translational Sciences (NCATS))
JMJD2A Tudor: qHTS Assay for Inhibitors of JMJD2A-Tudor Domain | Lysine-specific demethylase 4A (Homo sapiens), O75164 | Potency, µM (series often up to 114 µM), for inactives: top-dose activity change, negative = inhibition, usual class: inhibitors | 390,000 compounds, 4.4% hits | AlphaScreen JMJD2A-Tudor / H3K4me3 peptide binding | AID 504339, 2011; further: on the % scale 0 is the no-effect control and ±100 the full control effect; nearly all actives have a fitted effect of over 50% in size
L3MBTL1 inh: qHTS Assay for the Inhibitors of L3MBTL1 | AlphaScreen L3MBTL1–H3K9me1 peptide binding | Lethal(3)malignant brain tumor-like protein 1 (Homo sapiens), Q9Y468 | Potency, µM (titrated, usually from 57.1 µM), for inactives: at the top dose activity, negative = inhibition, hits mostly inhibitors | 230,000 compounds, 0.66% hits; further: on the % scale 0 is the no-effect control and ±100 the full control effect; nearly all actives have a fitted effect of over 60% in size
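First, the protein-peptide complex forms for 30 min at room temperature (L3MBTL1 50 nM, biotinylated H3K9me1 peptide 75 nM). Next, compounds are pin-transferred and incubated 30 min. Finally, AlphaScreen beads are added and read after 30 min.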
G9a block: qHTS Assay for Inhibitors of Histone Lysine Methyltransferase G9a | G9a H3K9 monomethylation, AlphaScreen, 2 h | Potency, µM (highest dose often 102 µM), for inactives: at the top dose activity, negative = inhibition, most hits filed as inhibitors | 350,000 compounds, 8.8% hits | AID 504332, 2011; further: on the % scale 0 is the no-effect control and ±100 the full control effect; nearly all actives have a fitted effect of over 75% in size
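Chemiluminescent proximity detection of H3K9 monomethylation, read after 10 min bead incubation in the dark. Reaction: 20 nM G9a, 500 nM biotin-H3K9 peptide, 20 uM SAM cofactor, 2 h, room temperature, following 15 min enzyme-compound preincubation.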
HP1b chromo inh: HTS for Inhibitors of HP1-beta Chromodomain Interactions with Methylated Histone Tails. Chromobox protein homolog 1 (Homo sapiens), P83916. AlphaScreen HP1-beta / biotin-H3K9me3 peptide binding. Potency, µM (top dose mostly 114 µM), for the others: at the top dose activity change, negative = inhibition, hits mostly inhibitors. 390,000 compounds, 0.56% hits. AID 540317, 2011; further: nearly all actives have a fitted effect of over 70% in size
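Compound inhibition of the preformed complex between 50 nM HP1-beta and 50 nM biotinylated H3K9me3 peptide was read by AlphaScreen. Buffer was PBS pH 7.4 with 0.01% Tween-20. Incubations ran 30 min at room temperature, with 10 ug/mL donor/acceptor beads.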
BAZ2B inh: qHTS Assay for Inhibitors of BAZ2B; 360,000 compounds, 4.4% hits; Potency, µM (highest dose often 114 µM), for the others: top-dose activity change, negative = inhibition, actives largely listed as inhibitors; AID 504333, 2011; Bromodomain adjacent to zinc finger domain protein 2B (Homo sapiens), Q9UIF8; AlphaScreen BAZ2B-H3K14Ac peptide displacement; further: on the % scale 0 is the no-effect control and ±100 the full control effect; nearly all actives have a fitted effect of over 60% in size
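Multi-concentration screen (max 110 uM) measuring displacement of acetylated histone H3 peptide from BAZ2B by AlphaScreen, using 50 nM protein, 50 nM peptide and 10 ug/mL streptavidin donor plus Ni-chelate acceptor beads.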
The depositor's hits bear a star; ? = inconclusive; / = not tested or not shown; [ ] = another dose, or the depositor's remark. Most compounds without a hit are left out; they make up all but 11% or so of the library. The call rests on the fitted dose curve; in most records, active means well fitted inhibition curve with a large enough effect; inconclusive means small, poorly fitted or top-dose-only effect; inactive means no such curve, though single readings can be large or run the other way. Potency means the concentration at half of the fitted maximal effect.

SMILES | JMJD2A Tudor | L3MBTL1 inh | G9a block | HP1b chromo inh | BAZ2B inh
CC(C)Sc1ncc(Cl)c(C(=O)N(Cc2ccc(F)cc2)C2CCS(=O)(=O)C2)n1 (centres undefined) | -6.9% | / | 1.5%[59 µM] | 47.6% | -11.4%
CCOc1ccc(-c2nc(C#N)c(N3CCN(CC)CC3)o2)cc1 | ? | -11.9% | 50.1µM* | -7.7% | ?
CCc1ccc2occ(CC(=O)Nc3ccccc3C(F)(F)F)c2c1 | 3.5% | / | -8.6%[59 µM] | 20.2% | -11.1%
Cc1ccc(/C=C/C(=O)Nc2ccc(N(C)C)cc2)o1 | 50.1µM* | -25.2% | 3.98µM* | ? | 35.5µM*
COCCCNC(=O)C[C@H]1C[C@H](C(=O)N2CCCCC2)[C@@]2(CCc3ccccc3)c3[nH]c4cc(-c5ccco5)ccc4c3CCN2C1=O | 44.7µM* | -14.2% | / | ? | /
Oc1ccc(/C=N/Nc2ncc(Br)cn2)c(O)c1 | ? | ? | 48.6%[59 µM] | 14.8% | 14.1µM*
O=C(COc1ccccc1F)Nc1c(C(=O)Nc2cccc(F)c2)oc2ccccc12 | 5.0% | / | -31.3%[59 µM] | 46.8% | -2.1%
C=CCNc1ccc(N2C(=O)C3CCC(C)CC3C2=O)cc1[N+](=O)[O-] (centres undefined) | / | ? | 50.1µM* | / | ?
Cc1ccc(NC(=S)NNc2ccc(C(=O)O)cc2[N+](=O)[O-])cc1C | 7.94µM* | / | / | 50.1µM* | /
Cc1cc(C(=O)N/N=C/c2cc(N=Nc3ccccc3)ccc2O)n[nH]1 | ? | -17.1% | 50.1µM* | 5.1% | -32.2%
COc1cc(NC(=S)N2CCC(C(N)=O)CC2)cc(OC)c1 | -2.1% | 2.7% | -6.4%[59 µM] | 22.6% | 9.7%
Cc1ccc2c(c1)c1c(c(=O)n(-c3cccc(Cl)c3)c(=O)n1CC(=O)N1CCCC1)n2C | -15.9% | / | -3.8%[59 µM] | 11.8% | -4.7%
CC(C)CC(NC(=O)/C(=C\c1ccco1)NC(=O)c1ccco1)C(=O)O (centres undefined) | 2.3% | / | 31.6µM* | 50.8% | -27.8%
N#C/C(=N\Nc1cccc(Cl)c1)C(=O)c1ccccc1 | ? | -8.1% | 25.1µM* | ? | 44.7µM*
CCN1/C(=C2\C(=O)N(C)C(=S)N2C)C=Cc2ccccc21 | -35.4% | -12.6% | 10µM* | ? | 50.1µM*
CCOc1ccc(-n2c(SCC(=O)N3CCCC3)nc3c([nH]c4ccccc43)c2=O)cc1 | -5.8% | / | 15.4%[59 µM] | 20.8%[57 µM] | 1.1%
O=[N+]([O-])c1cccc(/C=N/N2CCN(Cc3ccccc3)CC2)c1 | ? | / | ? | -13.0% | 25.1µM*
COc1ccc(Cn2c(C(=O)O)c(CNCc3ccco3)c3ccc(OC)cc32)cc1 | -28.9% | / | -8.6%[59 µM] | 15.4% | ?
CCn1c(CNC(=O)c2ccc(OC)cc2)nnc1SCC(=O)c1ccccc1 | 20µM* | 1.6% | 59.7%[59 µM] | ? | -8.9%
Cc1ccccc1NC(=O)CN1C(=O)S/C(=C\c2ccc(-c3cc(C(=O)O)ccc3C)o2)C1=O | 22.4µM* | ? | 5.01µM* | 39.8µM* | 14.1µM*
COc1cc(/C=C(\C#N)C(=O)Nc2cccc(C(=O)O)c2)ccc1OCc1ccc(C)cc1 | ? | / | ? | 2.0% | -26.9%
COc1ccc(OC)c(NC2c3ccccc3C(=O)N2Cc2ccc3c(c2)OCO3)c1 (centres undefined) | 44.7µM* | / | 31.6µM* | ? | 35.5µM*
O=S(=O)(c1ccc(Cl)cc1)N1CCN(Cc2c[nH]c3ccccc23)CC1 | 3.2% | / | -31.6%[59 µM] | 26.2% | -35.6%
CCC(C)NCCCOc1cc(Cl)ccc1Cl (centres undefined) | 2.51µM* | / | 7.94µM* | ? | 50.1µM*
N#Cc1c(Cl)nsc1NN | 50.1µM* | ? | 7.08µM* | 44.7µM* | 14.1µM*
CN(C)CCNC(=O)/C(=C/c1ccc(-c2ccc(Cl)cc2)o1)NC(=O)c1ccccc1 | -32.9% | -0.6% | ? | -7.9% | -32.4%
